HT1080-NT tox – kills 2HG-producing HT-1080-NT fibrosarcoma cells; HT-1080-NT fibrosarcoma viability, CellTiter-Glo ATP luminescence, 48 h; Potency, µM (top dose mostly 46.1 µM), usual class: cytotoxic; 360,000 compounds, 1.6% hits; AID 686970;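 note: NT is the 2HG producing partner of a matched IDH1 knockdown line; nearly all actives have a fitted effect of over 55% in size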
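Compounds were tested in concentration-response format on HT-1080-NT cells for 48 hours at 37 degrees C. Cell viability came from CellTiter-Glo luminescence; curves were classified by r2, response magnitude and activity.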
HT1080 IDH1KD tx – HT-1080 IDH1 knockdown cell toxicity (counter line); HT-1080 IDH1 knockdown viability, ATP luminescence, 48 h; Potency, µM (highest dose often 46.1 µM), most hits filed as cytotoxic; 360,000 compounds, 2% hits
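Using the IDH1-knockdown HT-1080 line run in the same batch and compound series as the NT line, viability after 48 h at 37 °C was determined by CellTiter-Glo luminescence and expressed as % activity.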
DT40 TDP1 no CPT – qHTS for Inhibitors of human tyrosyl-DNA phosphodiesterase 1 (TDP1): qHTS in cells in absence of CPT; DT40 Tdp1-/- hTDP1 cells, no CPT, ATP luminescence, 48 h; Potency, µM (series often up to 46.2 µM), usual class: inhibitors; 420,000 compounds, 15% hits; AID 686978, 2013; note: nearly all actives have a fitted effect of over 55% in size
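Luminescent ATP content (CellTiter-Glo) served as the growth readout. Knockout chicken DT40 cells expressing human TDP1 were exposed to compounds without camptothecin for a minimum 48 hr at 37 °C.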
ELG1 DNA repair – inhibitors of ELG1-dependent DNA repair in HEK293T cells. 330,000 compounds, 2.3% hits. HEK293T ELG1-luciferase reporter, luminescence, 16 h; DNA damage induced by 5-fluorouridine. AID 504467. Potency, µM (titrated, usually from 46.1 µM), hits mostly inhibitors; note: nearly all actives have a fitted effect of over 55% in size
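Quantitative HTS, concentration-response format. 2,000 cells/well co-treated with 5-fluorouridine and compound, 16 hr in 5% CO2 at 37 °C; ONE-Glo luminescence read after 30 min.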
TDP1 cell CPT – DT40-hTDP1 cell growth loss with CPT; 420,000 compounds, 12% hits; Potency, µM (highest dose often 46.2 µM), usual class: inhibitors; chicken DT40 Tdp1-/-;hTDP1 cells + 20 nM CPT, ATP luminescence, 48 h; AID 686979; note: nearly all actives have a fitted effect of over 55% in size
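Cell growth measured by CellTiter-Glo luminescence after a minimum 48 h, 37 C compound exposure with 20 nM CPT in Tdp1-knockout DT40 cells stably expressing hTDP1, seeded 400/well; qHTS titration format.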
IL1B secr inh – blocks inflammasome-driven IL-1 beta release; THP-1 LPS/ATP IL-1B secretion, AlphaLISA, 16 h; stronger effect = lower value; activity change, % at 57.5 µM; 360,000 compounds, 4.7% hits; in the data active = activity change below about -50%; inconclusive = mostly about -30% to -49%
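THP-1 cells pretreated 1 hr with compounds (up to 57.5 uM final), then stimulated with LPS (250 ng/mL final) plus ATP (1.25 mM final); secreted IL-1B measured by AlphaLISA after 16 hr, decreased signal indicating inhibition.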
Numbers stand for hits; - = inactive; ? = inconclusive; . = no result given; [ ] = remark or other dose. In the library only some 19% were active in any assay of this set; here they are far more common. Unless noted, calls come from the whole dose curve; as a rule, active = well fitted curve in the direction sought with a large enough effect; inconclusive = small, poorly fitted or top-dose-only effect, or another doubt; inactive = no such curve, though single readings can be large; an effect the other way counts as inactive or inconclusive.

SMILES	HT1080-NT tox	HT1080 IDH1KD tx	DT40 TDP1 no CPT	ELG1 DNA repair	TDP1 cell CPT	IL1B secr inh
O=C(N/N=C/c1ccc(N2CCOCC2)cc1)C1CC1	-	-	-	-	-	-
COc1ccccc1N1CCN(Cc2nc(N)nc(Nc3ccc(C)c(Cl)c3)n2)CC1	?	?	9.2µM	14.6µM	14.6µM	-
CC(NC(=O)C(C)N1CCN(S(=O)(=O)c2ccccc2)CC1)c1ccccc1 (stereo not given)	-	-	-	-	-	-
O=C(COc1ccccc1)Nc1nnc(-c2ccc(F)cc2)o1	-	-	-	-	-	-
Cc1ccc(S(=O)(=O)N(C)C[C@@H]2OCc3cn(nn3)CCCC(=O)N([C@@H](C)CO)C[C@H]2C)cc1	-	-	-	.	-	-
COc1ccc(-c2ccc3c(c2)S(=O)(=O)c2cccc(C(=O)NC4CC4)c2C3=O)cc1OC	-	-	-	-	?	-
CC(=O)NNc1nc(-c2ccccc2)cs1	-	-	?	-	20.6µM	-
COc1ccc(NCc2nnc(SCC(=O)NCc3ccccc3)n2-c2ccccc2OC)cc1	-	-	-	-	-	-
COc1cccc(C(C)(O)c2nc(-c3ccc4ccccc4c3)cs2)c1 (stereo not given)	?	?	?	.	?	-
Cn1c(=O)[nH]c(=O)c2c1nc(N1CCN(Cc3ccccc3)CC1)n2CCCc1ccccc1	-	-	16µM	?	12µM	-
Cc1cccc(C)c1NC(=O)CN(C)C(=O)Cc1cccc(C(F)(F)F)c1	-	-	-	?	-	-
CC1(C(=O)Nc2ccc3nc[nH]c3c2)CCN1C(=O)C1(c2ccccc2)CCCC1 (stereo not given)	-	-	?	.	-	-
C[C@H]1CN([C@@H](C)CO)S(=O)(=O)c2ccc(-c3ccc(C#N)cc3)cc2O[C@H]1CN(C)C(=O)CN(C)C	-	-	-	.	-	-
Cc1ccccc1OCC(=O)NNC(=O)Cn1[nH]c(=O)c2ccccc2c1=O	-	-	?	-	8.2µM	-
Cc1ccc(-c2cn(-c3ccccc3)c(SCC(N)=O)n2)cc1C	-	-	-	-	-	-
CCOP(=O)(OCC)c1nc(-c2cccc([N+](=O)[O-])c2)oc1N1CCCCC1	-	-	21µM	-	?	-
COc1cc2c(cc1OC)/C(=C/c1ccc(Br)cc1)C(=O)OC2	?	?	18µM	?	?	-
CCOC(=O)C1C(C(=O)OC)=C(c2ccc(OC)cc2)c2ccccc2N1S(=O)(=O)C(F)(F)F (stereo not given)	-	-	16µM	12µM	?	-
C[C@@H]1COC(=O)[C@H](NC(=O)OCC2c3ccccc3-c3ccccc32)C/C=C\C[C@@H](CC(=O)N(CCO)Cc2ccccc2)C(=O)N1	-	-	15µM	-	9.2µM	-
CCOc1ccc(CCNC(=O)CN2C(=O)COc3ccc(S(=O)(=O)N(CC)CC)cc32)cc1	.	.	?	.	23µM	.
Cc1cccn2c(=O)c3cc(C(=O)NC4CCCCC4C)n(C)c3nc12 (stereo not given)	-	-	?	-	-	-
C[C@H](NC(=O)C1CCN(S(=O)(=O)c2ccccc2)CC1)C(=O)NCc1ccc(F)cc1	-	-	-	-	-	-
COCCC1CCCCN1C(=O)c1cc(COc2ccc(-n3cncn3)cc2)on1 (stereo not given)	-	?	2.1µM	?	5.2µM	-
CS(=O)(=O)N(CC(=O)NCc1ccc2c(c1)OCO2)Cc1ccccc1	-	-	21µM	-	29µM	-
Cc1c(NC(=O)CSc2nnc(C(C)N(C)C)n2-c2ccccc2)c(=O)n(-c2ccccc2)n1C (stereo not given)	-	-	-	.	-	-
SMILES	HT1080-NT tox	HT1080 IDH1KD tx	DT40 TDP1 no CPT	ELG1 DNA repair	TDP1 cell CPT	IL1B secr inh
Cc1cc(Nc2cc(F)ccc2C)nc(-n2nc(C)cc2C)n1	.	.	5.2µM	.	5.2µM	.
O=C(CSc1nnc2ccc(-c3ccc(Br)cc3)nn12)NCC1CCCO1 (stereo not given)	-	-	?	-	21µM	?
Cn1c(=O)c(=O)n(C)c2cc(N3CCCC3)c(NC(=O)c3ccccc3F)cc21	.	.	-	.	-	.
CCC(=O)c1ccc(N2CCN(C(=O)c3ccccc3)CC2)c(F)c1	-	-	7.3µM	-	18µM	-
CN(Cc1ccccc1)C(=O)c1cccc(NC(=O)Cc2ccc(NC(=O)C3CCN(C(=O)C4CCC4)CC3)cc2)c1	-	-	23.1µM	.	?	-
CCN(CC)S(=O)(=O)c1ccc2c(c1)nc(CN(C)C(=O)c1cccc(Cl)c1)n2C	.	.	-	.	?	.
